# Data: PubChem BioAssay (Tox21)
# “And” between values parts separate entries of the source, which are not always exact repeats. Equal values may be shown once. Results filed as inconclusive are left out. A call without a number means that no potency is given here. A structure can be active in one record and inactive in another. The source made the active and inactive calls. The call rests on the fitted dose curve; in most records, active means well fitted curve in the direction sought with a large enough effect in the repeat runs; inconclusive means weak or mixed curves; inactive means no such curve, though single readings can be large; an effect the other way counts as inactive or inconclusive.
# Columns and labels:
# [1] = qHTS RealTime-Glo MT Cell Viability Assay in HEK293 cells - 40 hour (AID 1224874); conditions: RealTime-Glo luminescence; max response: stronger effect = lower value; further: nearly all actives have a fitted effect of over 50% in size; further: potency means the concentration at half of the fitted maximal effect
# Summary of the method: (§1)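 HEK293 + NanoLuc + prosubstrate, 600 cells/well; 5 h, 37 C/5% CO2; compound 23 nL in DMSO by pintool; 37 C; luminescence read at 0, 8, 16, 24, 32 and 40 h time points.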
# [2] = A CellTox Green Cytotoxicity Assay to monitor cytotoxicity in HEK293 cells - 24 hour (AID 1224875); further: nearly all actives have a fitted effect of over 45% in size; further: potency means the concentration at half of the fitted maximal effect
# Summary of the method: (§2)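 Tox21 screen in HEK293: membrane-impermeant cyanine dye fluoresces on binding dead-cell DNA; compound pinned 5 h post-seeding, plates held at 37 C, signal read repeatedly through 40 h.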
# [3] = A CellTox Green Cytotoxicity Assay to monitor cytotoxicity in HepG2 cells - 16 hour (AID 1224876); further: nearly all actives have a fitted effect of over 45% in size; further: potency means the concentration at half of the fitted maximal effect
# Summary of the method: (§3)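 Measurements at 0, 8, 16, 24, 32 and 40 h of treatment captured CellTox Green fluorescence in HepG2 cells that had been co-plated with reagent and preincubated 5 h at 37 C/5% CO2.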
# [4] = qHTS RealTime-Glo MT Cell Viability Assay in HepG2 cells - 32 hour (AID 1224877); further: nearly all actives have a fitted effect of over 55% in size; further: potency means the concentration at half of the fitted maximal effect
# Summary of the method: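 Luminescence read-out: viable HepG2 cells reduce a prosubstrate to a NanoLuc substrate, giving a signal proportional to live cell number. Reads taken at 0, 8, 16, 24, 32 and 40 h of compound exposure at 37 C.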
# [5] = A CellTox Green Cytotoxicity Assay to monitor cytotoxicity in HepG2 cells - 24 hour (AID 1224878); further: nearly all actives have a fitted effect of over 45% in size; further: potency means the concentration at half of the fitted maximal effect
# Summary of the method: as §3
# [6] = A CellTox Green Cytotoxicity Assay to monitor cytotoxicity in HepG2 cells - 40 hour (AID 1224879); further: nearly all actives have a fitted effect of over 40% in size; further: potency means the concentration at half of the fitted maximal effect
# Summary of the method: as §3
# [7] = A CellTox Green Cytotoxicity Assay to monitor cytotoxicity in HEK293 cells - 32 hour (AID 1224881); further: nearly all actives have a fitted effect of over 40% in size; further: potency means the concentration at half of the fitted maximal effect
# Summary of the method: as §2
# [8] = A CellTox Green Cytotoxicity Assay to monitor cytotoxicity in HepG2 cells - 0 hour (AID 1224882); further: nearly all actives have a fitted effect of over 35% in size
# Summary of the method: as §3
# [9] = A CellTox Green Cytotoxicity Assay to monitor cytotoxicity in HepG2 cells - 32 hour (AID 1224883); further: nearly all actives have a fitted effect of over 50% in size; further: potency means the concentration at half of the fitted maximal effect
# Summary of the method: as §3
# [10] = qHTS RealTime-Glo MT Cell Viability Assay in HEK293 cells - 0 hour (AID 1224880); further: top concentration of the series differs between compounds; nearly all actives have a fitted effect of over 45% in size
# Summary of the method: as §1
Compound,Potency [1],Potency [2],Potency [3],Potency [4],Potency [5],Potency [6],Potency [7],Potency [8],Potency [9],max response [1],Potency [10]
CC(NCCC(c1ccccc1)c1ccccc1)c1ccccc1 (stereo not drawn),16.9 µM (active),21.3 µM (active),23.9 µM (active),23.9 µM (active),16.9 µM (active),15.1 µM (active),21.3 µM (active),inactive,15.1 µM (active),,
COC(=O)NCCC[Si](OC)(OC)OC,,inactive,inactive,inactive,inactive,inactive,,,inactive,15.5% (inactive),inactive
COCC(=O)O[C@]1(CCN(C)CCCc2nc3ccccc3[nH]2)CCc2cc(F)ccc2[C@@H]1C(C)C,6.74 µM (active),21.3 µM (active),19 µM (active),13.4 µM (active),13.4 µM (active),10.7 µM (active),21.3 µM (active),,10.7 µM (active),,inactive
CCCCC(CC)COC(=O)c1ccc(O)cc1 (stereo not drawn),48.8 µM (active),43.5 µM (active) and 21.9 µM (active),inactive and 30.9 µM (active),inactive,34.7 µM (active),34.7 µM (active),,inactive,34.7 µM (active),,inactive
NC(=O)c1ccccc1N,,inactive,inactive,inactive,inactive,inactive,,inactive,inactive,-1.93% (inactive),inactive
O=C(O)Cc1ccc(OCCNC[C@H](O)c2ccccc2)cc1,,inactive,inactive,inactive,inactive,inactive,inactive,inactive,inactive,6.67% (inactive),inactive
Cc1cc(=O)[nH]c(=O)[nH]1,,inactive,inactive,inactive,inactive,inactive,inactive,,inactive,-0.154% (inactive),inactive
OCCCCl,,inactive,inactive,inactive,inactive,,inactive,inactive,inactive,8.9% (inactive),inactive
CC(C)(C)c1n[nH]c(=O)n(N)c1=O,,inactive,inactive,inactive,,inactive,inactive,inactive,inactive,-0.732% (inactive),inactive
C[C@@]12C(=O)OC(=O)[C@]1(C)C1CCC2O1,6.01 µM (active),inactive,23.9 µM (active),1.51 µM (active),19 µM (active),,inactive,inactive,9.52 µM (active),,inactive
CCCCCCCC(=O)OCC,,inactive,inactive,inactive,,inactive,inactive,inactive,inactive,-3.83% (inactive),inactive
CC1CNCC(C)O1 (stereo not drawn),,inactive,inactive,inactive,,inactive,inactive,,inactive,11.7% (inactive),inactive
CO[Si](CCC1CCC2OC2C1)(OC)OC (stereo not drawn),,inactive,inactive,inactive,inactive,,,inactive,inactive,8.81% (inactive),inactive
CC(C)=CCCC(C)CCOC(=O)C(C)C (stereo not drawn),,inactive,inactive,inactive,inactive,,,inactive,inactive,12.8% (inactive),inactive
CCN(CC)CCNc1ccc(CO)c2sc3ccccc3c(=O)c12,16.9 µM (active),inactive,16.9 µM (active),23.9 µM (active),,13.4 µM (active),inactive,inactive,13.4 µM (active),,inactive
O=C(O)CC(=O)O,,inactive,inactive,inactive,,inactive,inactive,inactive,inactive,11.5% (inactive),inactive
CCc1cccc(CC)c1NC(=O)C(=O)O,,inactive,inactive,inactive,,inactive,inactive,inactive,inactive,9.15% (inactive),inactive
C=CC(=C)CCC=C(C)C,,inactive,inactive,inactive,,inactive,inactive,inactive,inactive,8.59% (inactive),inactive
CCCCCCCOC(=O)c1ccccc1C(=O)OCCCCCCC,,inactive,inactive,inactive,,,inactive,inactive,inactive,-16.7% (inactive),inactive
CCc1ccc(O)c(C(C)(C)C)c1,,43.6 µM (active),43.6 µM (active),inactive,,38.9 µM (active),38.9 µM (active),inactive,38.9 µM (active),-13.3% (inactive),inactive
O=CC1CC1,,inactive,inactive,inactive,,inactive,inactive,inactive,inactive,12% (inactive),inactive
CNC(=S)NN,19.5 µM (active),inactive,inactive,inactive,inactive,,inactive,inactive,inactive,,inactive
CCOC(/C=C(\C)CCC=C(C)C)OCC,,inactive,inactive,inactive,,inactive,inactive,inactive,inactive,9.38% (inactive),inactive
